L3MBTL1 block = qHTS Assay for the Inhibitors of L3MBTL1; Lethal(3)malignant brain tumor-like protein 1 (Homo sapiens), Q9Y468; actives 0.66% (n = 230,000); AlphaScreen L3MBTL1–H3K9me1 peptide binding; Potency, µM (doses to about 57.1 µM), without a hit: top-dose activity, negative = inhibition, hits mostly inhibitors; also: nearly all actives have a fitted effect of over 60% in size
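Read-out is AlphaScreen signal from streptavidin donor and nickel chelate acceptor beads (10 ug/mL final each) bridging L3MBTL1 (50 nM) and biotinylated K9-monomethylated H3(1-15) peptide (75 nM), after 30 min compound exposure at room temperature.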
GoLoco inh red = qHTS Assay for Inhibitors of RGS12 GoLoco Motif Activity (Red Fluorophore). Guanine nucleotide-binding protein G(i) subunit alpha-1 (Homo sapiens), P63096. Gai1:RGS12 GoLoco peptide FP, rhodamine, 10 min. Potency, µM (doses to about 61.6 µM), for inactives: at the highest dose activity, negative = inhibition, actives largely listed as inhibitors. actives 0.44% (n = 230,000). AID 880, 2007; active = well fitted inhibition curve with a large enough effect, not every such curve was filed as active; inactive = no such curve, though single readings can be large or run the other way; also: nearly all actives have a fitted effect of over 30% in size
Target sequence (P63096 whole entry, looked up): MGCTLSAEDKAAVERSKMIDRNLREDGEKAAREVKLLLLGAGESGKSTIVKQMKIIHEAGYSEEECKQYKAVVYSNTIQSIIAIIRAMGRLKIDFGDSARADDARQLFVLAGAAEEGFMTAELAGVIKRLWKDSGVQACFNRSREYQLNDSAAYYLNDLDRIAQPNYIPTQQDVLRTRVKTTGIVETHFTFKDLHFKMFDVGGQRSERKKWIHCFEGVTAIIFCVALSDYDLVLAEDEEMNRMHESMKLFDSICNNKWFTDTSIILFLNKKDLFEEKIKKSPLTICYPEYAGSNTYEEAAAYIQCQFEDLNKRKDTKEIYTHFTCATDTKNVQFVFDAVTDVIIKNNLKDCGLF
JMJD2E inh = qHTS Assay for Inhibitors of Human Jumonji Domain Containing 2E (JMJD2E). Lysine-specific demethylase 4E (Homo sapiens), B2RXH2. JMJD2E catalytic domain, FDH-coupled NADH fluorescence (FDH is formaldehyde dehydrogenase). Potency, µM (titrated, usually from 57.1 µM), without a hit: at the highest dose activity change, negative = inhibition, most hits filed as inhibitors. actives 1.6% (n = 230,000). AID 2147, 2009; active = well fitted inhibition curve with a large enough effect, not every such curve was filed as active; inconclusive = small, poorly fitted or top-dose-only effect, or another doubt; inactive = no such curve, though single readings can be large or run the other way;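 also: 0% = wells with enzyme and -100% = buffer wells without enzyme; nearly all actives have a fitted effect of over 50% in size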
Target sequence (B2RXH2 1-337 limits assumed): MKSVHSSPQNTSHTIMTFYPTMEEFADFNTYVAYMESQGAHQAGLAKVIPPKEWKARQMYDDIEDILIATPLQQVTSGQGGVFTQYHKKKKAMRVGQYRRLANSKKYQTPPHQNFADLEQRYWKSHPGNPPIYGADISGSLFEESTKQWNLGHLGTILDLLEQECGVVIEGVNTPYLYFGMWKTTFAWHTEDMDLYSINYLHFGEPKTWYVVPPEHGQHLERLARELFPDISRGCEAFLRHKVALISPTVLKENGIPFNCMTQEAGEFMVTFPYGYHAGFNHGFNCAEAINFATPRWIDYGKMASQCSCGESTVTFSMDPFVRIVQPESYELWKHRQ
RECQ1 inh-1 = qHTS Assay for Inhibitors of RecQ-Like Dna Helicase 1 (RECQ1); ATP-dependent DNA helicase Q1 (Homo sapiens), P46063; actives 0.54% (n = 240,000); Potency, µM (series often up to 57.3 µM), inactives show at the highest dose activity, negative = inhibition, hits mostly inhibitors; AID 2549, 2010; RECQ1 DNA unwinding, red fluorescence kinetic read;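 also: plate controls were vehicle for no effect and no enzyme for full effect; nearly all actives have a fitted effect of over 30% in size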
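RECQ1T1 50 nM; forked duplex (20 bp + 30-nt ss tails) 200 nM, ATP 2 mM final; pH 8.0, 2 mM MgCl2, 2.5 ug/ml poly(dI-dC); 15 min compound preincubation; discontinuous kinetic read over 2 h at RT.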
APE1 inh-1 = qHTS Assay for Inhibitors of the Human Apurinic/apyrimidinic Endonuclease 1 (APE1) | recombinant APE1, TAMRA/BHQ-2 abasic DNA cleavage fluorescence | actives 0.35% (n = 350,000) | DNA repair nuclease/redox regulator APEX1 (Homo sapiens), P27695 | Potency, µM (series often up to 65.8 µM), without a hit: at the top dose activity change, negative = inhibition, actives largely listed as inhibitors | AID 2517, 2012;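 also: plate controls were vehicle for no effect and reference inhibitor for full effect; nearly all actives have a fitted effect of over 55% in size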
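Endonuclease cleavage of a quenched abasic-site DNA duplex (50 nM) by APE1 (0.75 nM) was tracked by TAMRA dequenching. Compounds were preincubated with enzyme 15 min at room temperature; data normalized to buffer-only and DMSO wells plus NSC13755 control.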
BLM inh-1 = qHTS Assay for Inhibitors of Bloom's syndrome helicase (BLM); actives 0.2% (n = 350,000); AID 2528, 2010; Potency, µM (top dose mostly 56.1 µM), for inactives: at the highest dose activity change, negative = inhibition, most hits filed as inhibitors; recombinant BLM DNA unwinding, fluorescence dequenching;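 also: plate controls were vehicle for no effect and no enzyme for full effect; nearly all actives have a fitted effect of over 35% in size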
APE1 dye cs = Counterscreen for APE1 Inhibitors: Fluorescent Dye Displacement Assay; shares compounds with APE1 inh-1; DNA fluorescent dye displacement counterscreen, fluorescence; Potency, µM (titrated, usually from 28.5 µM), inactives show top-dose activity change, negative = inhibition, most hits filed as inhibitors; actives 7% (n = 480); AID 2564, 2010;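 also: loss of thiazole orange fluorescence as the dye is displaced from duplex DNA; 0% = ThO with dsDNA and no compound and -100% = ThO without dsDNA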
Endo IV inh = Counterscreen for APE1 Inhibitors: qHTS Assay for Inhibitors of Endonuclease IV. shares compounds with APE1 inh-1. E. coli Endo IV, fluorogenic AP-site DNA cleavage. Potency, µM (highest dose often 27.1 µM), without a hit: top-dose activity change, negative = inhibition, most hits filed as inhibitors. actives 4% (n = 560). AID 2565, 2010;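 also: plate controls were uninhibited enzyme wells for no effect and no enzyme buffer wells for full effect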
APE1 inh-2 = Confirmation qHTS Assay for Inhibitors of the Human Apurinic/apyrimidinic Endonuclease 1 (APE1). shares compounds with APE1 inh-1. purified APE1, fluorogenic abasic-site DNA cleavage. Potency, µM (top dose mostly 57.1 µM), without a hit: top-dose activity change, negative = inhibition, hits mostly inhibitors. actives 44% (n = 750). AID 2572, 2010; also: nearly all actives have a fitted effect of over 30% in size
APE1 FP inh = qHTS FP-Based Assay for Inhibitors of the Human Apurinic/apyrimidinic Endonuclease 1 (APE1); Potency, µM (highest dose often 28.5 µM), for inactives: at the highest dose activity, negative = inhibition, most hits filed as inhibitors; shares compounds with APE1 inh-1; APE1 binding to TAMRA-labelled double-stranded DNA, fluorescence polarization displacement; actives 7% (n = 480)
BLM inh-2 = qHTS Confirmation Assay for Inhibitors of Bloom's syndrome helicase (BLM); AID 2585, 2010; BLM DNA unwinding, fluorescence quenching, biochemical; actives 40% (n = 220); shares compounds with BLM inh-1; Potency, µM, for the others: max response, negative = inhibition, hits mostly inhibitors;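 also: strand separation dequenches TAMRA so unwinding raises red fluorescence; series mostly up to about 69 µM; nearly all actives have a fitted effect of over 45% in size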
RECQ1 inh-2 = Confirmation qHTS Assay for Inhibitors of RecQ-Like Dna Helicase 1 (RECQ1) - Round 2 Cherry Picks. shares compounds with RECQ1 inh-1. recombinant RECQ1 DNA unwinding, red fluorescence. Potency, µM (top dose mostly 119 µM), for inactives: at the highest dose activity, negative = inhibition, most hits filed as inhibitors. actives 15% (n = 1,100); also: nearly all actives have a fitted effect of over 50% in size
* marks the source's active call; other numbers are inactive results; i = inactive; ? = inconclusive; · = no result shown; [ ] = another dose, or the depositor's remark. Only a selection was taken, and hits are over-represented in it overall. Unless noted, calls follow the shape of the dose curve; as a rule, active = well fitted curve in the direction sought with a large enough effect; inconclusive = small, poorly fitted or top-dose-only effect, or another doubt; inactive = no such curve, though single readings can be large; an effect the other way counts as inactive or inconclusive. Unless noted, % is scaled to controls: 0 for no effect and ±100 for the full control effect; potency is read from the fitted curve at half-maximal effect.

SMILES	L3MBTL1 block	GoLoco inh red	JMJD2E inh	RECQ1 inh-1	APE1 inh-1	BLM inh-1	APE1 dye cs	Endo IV inh	APE1 inh-2	APE1 FP inh	others
CCOc1ccccc1C(=O)Nc1ccc(S(=O)(=O)Nc2ncccn2)cc1	·	·	·	·	·	-1%	·	·	·	·
Cc1cccc(NC(=O)CSc2nnc(-c3ccco3)c(-c3ccco3)n2)c1C	?	4%	?	18µM*	?	18µM*	?	29%	?	1%	RECQ1 inh-2=-13%
COc1cccc(=O)c2c(C)n(CC(=O)c3ccccc3)c(C)c12	?	40%	-11%	-18%	-3%	25µM*	·	·	·	·	BLM inh-2=4%
O=C1CC(=O)N(Cc2ccco2)C(=O)N1	3.2µM*	23%	-29%	?	10µM*	63%	4%	21%	5.6µM*	-8%	RECQ1 inh-2=?
CCCCN1C=CC(=C2C(=O)c3ccccc3C2=O)C=C1	·	46%	0%	?	4%	-1%	·	·	·	·	RECQ1 inh-2=-12%
CCN(CC)c1ccc(/C=N/NC(=S)NC)c(O)c1	·	34%	?	-5%	1%	0%	·	·	·	·
C=CCSC1=N/C(=C\c2sccc2C)C(=O)S1	-3%	11%	-6%	-2%	-3%	-2%	·	·	·	·
O=C(Nc1ccc2nc(-c3ccco3)c(-c3ccco3)nc2c1)N1CCCCCC1	3.5µM*	28%	?	5.6µM*	3.5µM*	5.6µM*	?	?	4µM*	13µM*
N=C1C(c2nc3ccccc3s2)=C(O)CN1NC(=O)c1c[nH]c2ccccc12	9%	41%	?	i	?	-16%	38%	1%	?	22%
N[C@@H](Cc1ncccn1)C(=O)O	·	-7%[14.2 µM]	·	·	·	·	·	·	·	·
Cc1ccc(-c2nnc3ccccc3c2C(=O)Nc2ccc(F)cc2)cc1	·	·	·	·	·	-1%	·	·	·	·
CCOc1ccc(-c2nc(SCC(=O)Nc3ccc(C)c(C)c3)n3[nH]c(=O)cc3n2)cc1	·	·	·	·	·	14µM*	·	·	·	·	BLM inh-2=18µM*
CCOc1ccc(-c2nc(SCC(=O)Nc3cc(F)ccc3F)n3[nH]c(=O)cc3n2)cc1	·	·	·	·	·	10µM*	·	·	·	·	BLM inh-2=11µM*
O=C(/C=C/c1ccccc1Cl)Nc1ccc2c(c1)C(=O)NC2=O	·	61%	?	-23%	13µM*	32µM*	·	·	·	·	BLM inh-2=?
N#Cc1cccc(N=c2ssnc2Cl)c1	2%	-23%	-22%	-6%	1%	-3%	·	·	·	·
Cc1cccc(N2CCC(N3CCN(C4CCCCC4)C(CCO)C3)CC2)c1C (stereo not drawn)	16µM*	11%	?	?	22µM*	14µM*	·	·	·	·	BLM inh-2=7%;RECQ1 inh-2=-13%
O=[N+]([O-])c1ccc(/C=C/C2=NN(c3ccccc3)C(c3ccco3)C2)o1 (stereo not drawn)	?	198%	3%	?	?	-22%	21%	?	14µM*	-86%	RECQ1 inh-2=7.9µM*
CN1[C@@H]2CC[C@H]1CC(OC(=O)c1c[nH]c3ccccc13)C2 (stereo partly drawn)	·	9%	·	-5%	-4%	-6%	·	·	·	·
N=C1/C(=C\c2ccc(SCc3ccco3)o2)C(=O)N=C2SC=NN12	-29%	255%	28µM*	8.9µM*	3.2µM*	-6%	15%	10%	?	4%	RECQ1 inh-2=?
COc1ccc2c(c1)Cc1sc(NC(=O)c3cccnc3)nc1-2	?	3%	-28%	-2%	?	18µM*	·	·	·	·	BLM inh-2=?
COc1cccc(-c2noc(COc3ccccc3Cl)n2)c1	·	·	·	·	·	-7%	·	·	·	·
CC(=O)Cn1c2ccccc2n2nc(CCC(=O)O)c(=O)nc12	3%	1%	?	6%	2%	-7%	·	·	·	·
